Data as given in PubChem BioAssay (EPA / NIEHS).
Records with an inconclusive call do not appear. Active and inactive are the calls of the source. Rule for the calls, unless noted: active = hit-call score of the fitted dose curve at least 0.9, where 1 is the maximum; inactive = score below 0.9.

What was measured:
[1] = molecular target: Hypoxia-inducible factor 1-alpha (Homo sapiens) (UniProt Q16665); test: ATG_HIF1a_CIS: Attagene CIS-FACTORIAL HepG2 Assay for human Hypoxia Inducible Factor 1 (HIF1A) (AID 2282951); details: HepG2 Attagene cis-factorial HIF1a reporter transcription; actives raise or lower the signal
In short: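 Dosed 24 h, transfected HepG2 cells yielded total RNA whose reporter transcripts were RT-PCR-amplified and sized by capillary electrophoresis using fluorescent labelling; DMSO defined baseline, with gain and loss of signal both fitted.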

[2] = molecular target: Hepatocyte nuclear factor 6 (Homo sapiens) (UniProt Q9UBC0); test: ATG_HNF6_CIS: Attagene CIS-FACTORIAL HepG2 Assay for human Hepatocyte Nuclear Factor 6 (HNF6) (AID 2282952); details: HepG2 Attagene cis-factorial HNF6 reporter transcription; actives raise or lower the signal
In short: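 Twenty-four-hour chemical treatment of reporter-transfected HepG2 cells precedes RNA isolation, DNase-treated reverse transcription and PCR of reporter sequences. Labelled fragments are sized by capillary electrophoresis and fitted bidirectionally versus DMSO.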

[3] = molecular target: Heat shock factor protein 1 (Homo sapiens) (UniProt Q00613); test: ATG_HSE_CIS: Attagene CIS-FACTORIAL HepG2 Assay for human Heat Shock Transcription Factor 1 (HSE) (AID 2282953); details: HepG2 HSE cis-reporter, Attagene RNA transcription; actives raise or lower the signal
In short: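 Using HepG2 with transfected cis-driven reporter constructs, compound effects on endogenous factor activity are scored as reporter mRNA change at 24 h. Detection: RT-PCR, HpaI digestion, capillary electrophoresis; bidirectional fitting to DMSO.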

[4] = ATG_MRE_CIS: Attagene CIS-FACTORIAL HepG2 Assay for human Metal Responsive Element (MRE) (AID 2282954); details: HepG2 MRE cis-reporter transcription, Attagene multiplex; actives raise or lower the signal
In short: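 RT-PCR/capillary electrophoresis readout of reporter mRNA, 24 h post-dosing, in HepG2 cells transfected with multiplexed cis-regulated reporter constructs. Gain or loss of signal fitted bidirectionally against DMSO baseline.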

[5] = ATG_PBREM_CIS: Attagene CIS-FACTORIAL HepG2 Assay for human Phenobarbital-responsive Enhancer Module (PBREM) (AID 2282955); details: HepG2 PBREM cis-reporter, Attagene multiplexed transcription; actives raise or lower the signal
In short: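 Transfected liver-derived HepG2 cells exposed 24 h; PBREM reporter transcript quantified via RT-PCR and capillary electrophoresis, with activity in either direction referenced to DMSO.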

[6] = molecular target: Paired box protein Pax-6 (Homo sapiens) (UniProt P26367); test: ATG_Pax6_CIS: Attagene CIS-FACTORIAL HepG2 Assay for human Paired Box 6 (PAX6) (AID 2282956); details: HepG2 CIS-FACTORIAL PAX6 reporter transcription, RNA readout; actives raise or lower the signal
In short: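 Read-out is reporter transcript level, measured by RT-PCR with fluorescent primer extension and capillary electrophoresis after 24 h dosing of transfected HepG2 cells. Activity in either direction fitted relative to DMSO control.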

[7] = ATG_PXRE_CIS: Attagene CIS-FACTORIAL HepG2 Assay for human Pregnane X Receptor Element (PXRE) (AID 2282957); details: HepG2 Attagene CIS-FACTORIAL PXRE reporter, mRNA; actives raise or lower the signal
In short: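 Bidirectional activity, baselined to DMSO, derived from reporter mRNA fluorescence (RT-PCR plus capillary electrophoresis) in HepG2 cells bearing cis-promoter reporter units, 24 h exposure.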

[8] = ATG_RORE_CIS: Attagene CIS-FACTORIAL HepG2 Assay for human RAR-related Orphan Receptor Element (RORE) (AID 2282959); details: HepG2 Attagene cis-factorial RORE reporter, mRNA; actives raise or lower the signal
In short: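 Transiently transfected HepG2 reporter cells were treated 24 h. Reporter transcripts were detected by RT-PCR and capillary electrophoresis, with bidirectional fitting against DMSO.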

[9] = ATG_Sox_CIS: Attagene CIS-FACTORIAL HepG2 Assay for human SRY-box transcription factor (SOX) (AID 2282960); details: HepG2 Attagene cis-factorial SOX reporter, mRNA; actives raise or lower the signal
In short: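 Gain- or loss-of-signal endpoint, fitted bidirectionally with DMSO as negative control. Based on reporter mRNA from transfected HepG2 cells harvested 24 h post-treatment and quantified via RT-PCR and capillary electrophoresis.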

[10] = molecular target: Transcription factor Sp1 (Homo sapiens) (UniProt P08047); test: ATG_Sp1_CIS: Attagene CIS-FACTORIAL HepG2 Assay for human Specificity Protein 1 (Sp1) (AID 2282961); details: HepG2 Sp1 cis-reporter transcription, actives raise or lower the signal
In short: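 Endpoint reflects endogenous Sp1 transcriptional activity, not an exogenous fusion protein: HepG2 cells with transfected cis-regulated reporters, 24 h dosing, RT-PCR/capillary electrophoresis mRNA read-out, DMSO-normalised bidirectional fit.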

[11] = ATG_SREBP_CIS: Attagene CIS-FACTORIAL HepG2 Assay for human Sterol Regulatory Element Binding (SREBP) (AID 2282962); details: HepG2 Attagene cis-factorial SREBP reporter, mRNA; actives raise or lower the signal
In short: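 Endogenous SREBP activity read as cis-element-driven reporter transcript in transiently transfected HepG2, 24 h post-dosing; quantified via RT-PCR plus capillary electrophoresis of fluorescent fragments. Gain or loss of signal fitted relative to DMSO baseline.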

[12] = molecular target: Signal transducer and activator of transcription 3 (Homo sapiens) (UniProt P40763); test: ATG_STAT3_CIS: Attagene CIS-FACTORIAL HepG2 Assay for human Signal Transducer and Activator of Transcription 3 (STAT3) (AID 2282963); details: HepG2, Attagene cis-factorial STAT3 reporter transcription; actives raise or lower the signal
In short: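 Readout: fluorescent reporter mRNA fragments resolved by capillary electrophoresis. Setup: HepG2 transfected with MRTUs reporting endogenous transcription-factor activity, dosed 24 h. Gain or loss of signal fitted bidirectionally against DMSO control.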

[13] = ATG_TA_CIS: Attagene CIS-FACTORIAL HepG2 Assay for human TA Basal Promoter (AID 2282964); details: HepG2 Attagene CIS-factorial TA basal promoter reporter; actives raise or lower the signal
In short: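 Transient MRTU transfection of HepG2 preceded 24 h compound exposure. Reporter mRNA levels were then read by RT-PCR with capillary electrophoresis, and this background-control endpoint was fitted bidirectionally to DMSO.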

[14] = ATG_TCF_b_cat_CIS: Attagene CIS-FACTORIAL HepG2 Assay for human T-Cell-Factor with beta-catenin (TCF/b-cat) (AID 2282965); details: HepG2 TCF/beta-catenin cis-reporter transcription, actives raise or lower the signal
In short: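 HepG2, transient MRTU transfection, cis-element-driven reporters (endogenous TFs). 24 h compound exposure. Readout: reporter mRNA by RT-PCR + 6-FAM primer extension, HpaI digest, capillary electrophoresis. Gain/loss fit vs DMSO baseline.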

[15] = ATG_TAL_CIS: Attagene CIS-FACTORIAL HepG2 Assay for human TAL Basal Promoter (AID 2282966); details: HepG2 Attagene cis-factorial TAL promoter reporter; actives raise or lower the signal;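 note: background control endpoint measuring basal TAL promoter reporter mRNA not a specific factor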
In short: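 Human hepatoma HepG2 cells, transfected with promoter-regulated reporter units, were treated 24 h. Reporter transcript levels, measured through RT-PCR and capillary electrophoresis, were fitted for gain or loss relative to DMSO.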

[16] = ATG_TGFb_CIS: Attagene CIS-FACTORIAL HepG2 Assay for human Transforming Growth Factor (TGF) (AID 2282967); details: HepG2 Attagene CIS TGFb reporter, mRNA transcription; actives raise or lower the signal
In short: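 After a 24-hour incubation with compound, transfected HepG2 cells were lysed for RNA; reporter cDNA was amplified, fluorescently end-labeled and separated by CE. DMSO served as baseline for bidirectional fits.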

[17] = ATG_VDRE_CIS: Attagene CIS-FACTORIAL HepG2 Assay for human Vitamin D Receptor Element (VDRE) (AID 2282968); details: HepG2 VDRE cis-reporter transcription, actives raise or lower the signal
In short: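 Transient MRTU transfection of HepG2, 24 h compound exposure. Readout: reporter transcripts via RT-PCR and capillary electrophoresis, fluorescence. Bidirectional fit vs DMSO.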

[18] = molecular target: Estrogen receptor (Homo sapiens) (UniProt P03372); test: ATG_ERa_TRANS: Attagene TRANS-FACTORIAL HepG2 Assay for human Estrogen Receptor alpha (ERa) (AID 2282970; active = hit-call score of the fitted dose curve at least 0.9, where 1 is the maximum); details: HepG2 Attagene TRANS ERa GAL4 reporter, mRNA
In short: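 Signal derives from fluorescence of labelled reporter PCR fragments separated by capillary electrophoresis. HepG2 cells transiently carrying multiple GAL4-UAS reporter units were treated 24 hours, and induction above DMSO baseline was fitted as activity.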

[19] = ATG_PPRE_CIS: Attagene CIS-FACTORIAL HepG2 Assay for human Peroxisome Proliferator-activated Response Element (PPRE) (AID 2282958); details: HepG2 PPRE cis-element reporter, Attagene transcription factor profiling; actives raise or lower the signal
In short: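 Measured endpoint: PPRE-controlled reporter mRNA, detected by RT-PCR and capillary electrophoresis fluorescence, from transiently transfected HepG2 cells 24 h after dosing. Curves fitted in both directions using DMSO baseline.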

[20] = molecular target: Nuclear receptor subfamily 1 group I member 3 (Homo sapiens) (UniProt Q14994); test: ATG_CAR_TRANS: Attagene TRANS-FACTORIAL HepG2 Assay for human Constitutive Androstane Receptor (CAR) (AID 2282969; active = hit-call score of the fitted dose curve at least 0.9, where 1 is the maximum;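 note: activators raise reporter mRNA above DMSO so AC50 marks induction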); details: HepG2 Attagene TRANS-FACTORIAL CAR reporter
In short: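 Transiently transfected HepG2, multiplex TRANS reporters (CAR-Gal4 chimera driving GAL4-UAS reporter). 24 h dosing. Readout: reporter transcript by RT-PCR + capillary electrophoresis, fluorescence intensity; positive direction vs DMSO.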

Measured: AC50

Sequence of Transcription factor Sp1 (Homo sapiens) (P08047 whole entry, looked up, the tested form may be a part): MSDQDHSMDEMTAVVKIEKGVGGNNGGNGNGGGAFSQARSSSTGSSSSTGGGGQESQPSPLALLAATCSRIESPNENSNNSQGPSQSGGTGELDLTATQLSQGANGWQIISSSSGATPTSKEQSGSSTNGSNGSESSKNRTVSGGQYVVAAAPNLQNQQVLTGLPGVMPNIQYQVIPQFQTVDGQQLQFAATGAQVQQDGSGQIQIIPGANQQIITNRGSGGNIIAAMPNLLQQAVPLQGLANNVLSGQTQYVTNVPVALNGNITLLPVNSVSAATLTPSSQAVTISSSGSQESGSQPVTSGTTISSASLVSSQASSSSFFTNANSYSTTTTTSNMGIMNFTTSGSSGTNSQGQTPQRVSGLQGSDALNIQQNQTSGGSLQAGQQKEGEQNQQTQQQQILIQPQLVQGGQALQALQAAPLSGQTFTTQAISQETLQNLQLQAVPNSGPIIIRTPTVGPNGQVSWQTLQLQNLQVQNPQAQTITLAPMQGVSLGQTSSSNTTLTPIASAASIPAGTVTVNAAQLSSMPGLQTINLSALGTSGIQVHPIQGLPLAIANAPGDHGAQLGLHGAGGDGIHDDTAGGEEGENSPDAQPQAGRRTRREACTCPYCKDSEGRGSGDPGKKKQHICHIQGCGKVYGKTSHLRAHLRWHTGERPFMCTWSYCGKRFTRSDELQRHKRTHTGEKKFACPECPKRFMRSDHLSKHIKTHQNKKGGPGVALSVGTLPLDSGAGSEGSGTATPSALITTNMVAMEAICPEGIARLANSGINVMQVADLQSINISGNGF
Sequence of Heat shock factor protein 1 (Homo sapiens) (Q00613 whole entry, looked up): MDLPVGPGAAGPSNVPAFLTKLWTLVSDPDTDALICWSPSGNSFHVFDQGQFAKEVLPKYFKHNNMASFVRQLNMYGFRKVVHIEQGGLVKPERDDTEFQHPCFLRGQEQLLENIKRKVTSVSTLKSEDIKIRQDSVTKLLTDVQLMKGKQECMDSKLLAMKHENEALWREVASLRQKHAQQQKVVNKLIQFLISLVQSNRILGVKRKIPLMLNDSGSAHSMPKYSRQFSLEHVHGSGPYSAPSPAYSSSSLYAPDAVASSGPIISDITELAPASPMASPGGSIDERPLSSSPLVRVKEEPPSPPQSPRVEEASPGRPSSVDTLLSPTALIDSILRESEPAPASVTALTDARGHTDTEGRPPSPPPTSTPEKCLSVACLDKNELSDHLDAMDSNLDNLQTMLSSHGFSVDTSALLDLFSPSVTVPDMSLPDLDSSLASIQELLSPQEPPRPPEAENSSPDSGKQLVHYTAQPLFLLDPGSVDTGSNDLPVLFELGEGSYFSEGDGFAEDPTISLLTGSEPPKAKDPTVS
Sequence of Nuclear receptor subfamily 1 group I member 3 (Homo sapiens) (Q14994 whole entry, looked up, the tested form may be a part): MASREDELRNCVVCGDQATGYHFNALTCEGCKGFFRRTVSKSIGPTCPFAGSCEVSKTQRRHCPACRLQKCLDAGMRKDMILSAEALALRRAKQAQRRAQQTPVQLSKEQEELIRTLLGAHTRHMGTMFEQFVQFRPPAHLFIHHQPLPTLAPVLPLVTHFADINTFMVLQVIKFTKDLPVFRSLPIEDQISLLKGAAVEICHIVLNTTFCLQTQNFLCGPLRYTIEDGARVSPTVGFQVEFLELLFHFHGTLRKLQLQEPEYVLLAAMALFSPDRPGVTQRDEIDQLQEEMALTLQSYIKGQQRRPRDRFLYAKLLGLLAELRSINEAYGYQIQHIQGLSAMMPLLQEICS
Sequence of Signal transducer and activator of transcription 3 (Homo sapiens) (P40763 whole entry, looked up, the tested form may be a part): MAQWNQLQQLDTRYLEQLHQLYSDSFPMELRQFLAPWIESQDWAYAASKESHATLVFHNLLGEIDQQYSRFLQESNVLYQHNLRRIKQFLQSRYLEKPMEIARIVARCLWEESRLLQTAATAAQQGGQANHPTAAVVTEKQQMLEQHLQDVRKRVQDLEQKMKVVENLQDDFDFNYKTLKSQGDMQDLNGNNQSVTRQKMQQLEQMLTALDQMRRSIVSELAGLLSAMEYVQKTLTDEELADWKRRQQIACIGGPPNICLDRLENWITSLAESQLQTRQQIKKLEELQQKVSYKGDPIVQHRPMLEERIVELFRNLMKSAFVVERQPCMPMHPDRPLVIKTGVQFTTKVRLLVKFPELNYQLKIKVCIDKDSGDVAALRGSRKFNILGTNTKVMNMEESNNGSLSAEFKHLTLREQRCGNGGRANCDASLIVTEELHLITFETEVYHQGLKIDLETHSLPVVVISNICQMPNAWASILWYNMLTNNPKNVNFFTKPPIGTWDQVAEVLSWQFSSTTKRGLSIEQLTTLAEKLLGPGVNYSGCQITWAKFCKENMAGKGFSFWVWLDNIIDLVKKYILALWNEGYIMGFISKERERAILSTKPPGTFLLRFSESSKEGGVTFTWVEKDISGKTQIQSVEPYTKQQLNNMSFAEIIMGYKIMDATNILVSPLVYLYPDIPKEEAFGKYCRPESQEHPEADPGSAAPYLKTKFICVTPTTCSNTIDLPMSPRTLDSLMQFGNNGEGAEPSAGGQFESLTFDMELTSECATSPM
Sequence of Hypoxia-inducible factor 1-alpha (Homo sapiens) (Q16665 whole entry, looked up): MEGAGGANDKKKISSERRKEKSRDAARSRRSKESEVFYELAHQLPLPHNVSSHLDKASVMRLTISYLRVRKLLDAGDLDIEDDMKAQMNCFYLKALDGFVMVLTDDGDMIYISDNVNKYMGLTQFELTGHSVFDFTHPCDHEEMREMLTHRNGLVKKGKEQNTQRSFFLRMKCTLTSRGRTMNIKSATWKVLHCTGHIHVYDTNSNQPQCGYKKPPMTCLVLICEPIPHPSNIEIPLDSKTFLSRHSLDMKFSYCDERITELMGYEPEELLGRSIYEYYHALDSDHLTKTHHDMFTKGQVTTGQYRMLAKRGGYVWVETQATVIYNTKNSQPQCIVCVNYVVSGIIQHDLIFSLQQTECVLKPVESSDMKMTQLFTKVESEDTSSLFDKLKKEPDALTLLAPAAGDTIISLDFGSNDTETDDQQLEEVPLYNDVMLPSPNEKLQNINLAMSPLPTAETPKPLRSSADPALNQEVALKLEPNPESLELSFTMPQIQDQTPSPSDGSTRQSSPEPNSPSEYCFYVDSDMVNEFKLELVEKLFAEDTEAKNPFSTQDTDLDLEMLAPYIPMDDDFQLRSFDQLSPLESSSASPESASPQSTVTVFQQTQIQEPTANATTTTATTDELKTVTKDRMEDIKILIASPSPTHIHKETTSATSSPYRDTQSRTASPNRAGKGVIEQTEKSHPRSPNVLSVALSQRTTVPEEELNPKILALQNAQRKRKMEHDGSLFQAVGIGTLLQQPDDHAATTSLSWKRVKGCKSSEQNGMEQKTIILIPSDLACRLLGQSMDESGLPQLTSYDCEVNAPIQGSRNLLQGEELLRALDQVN
Sequence of Estrogen receptor (Homo sapiens) (P03372 whole entry, looked up, the tested form may be a part): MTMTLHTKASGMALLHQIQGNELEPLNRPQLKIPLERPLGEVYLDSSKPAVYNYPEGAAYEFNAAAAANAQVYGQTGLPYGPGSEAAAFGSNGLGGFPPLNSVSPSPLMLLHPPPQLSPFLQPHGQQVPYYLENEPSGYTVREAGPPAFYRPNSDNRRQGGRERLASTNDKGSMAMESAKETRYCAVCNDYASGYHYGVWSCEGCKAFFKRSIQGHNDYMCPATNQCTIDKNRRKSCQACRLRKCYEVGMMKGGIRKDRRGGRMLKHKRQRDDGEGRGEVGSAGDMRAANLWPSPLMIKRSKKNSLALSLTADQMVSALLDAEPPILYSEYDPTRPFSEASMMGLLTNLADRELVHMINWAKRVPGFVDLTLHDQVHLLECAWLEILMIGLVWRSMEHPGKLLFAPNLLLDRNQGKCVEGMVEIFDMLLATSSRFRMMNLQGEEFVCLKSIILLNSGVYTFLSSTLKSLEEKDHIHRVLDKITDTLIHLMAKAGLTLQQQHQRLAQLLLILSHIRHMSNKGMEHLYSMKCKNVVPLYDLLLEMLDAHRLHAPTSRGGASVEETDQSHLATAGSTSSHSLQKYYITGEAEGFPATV
Sequence of Paired box protein Pax-6 (Homo sapiens) (P26367 whole entry, looked up): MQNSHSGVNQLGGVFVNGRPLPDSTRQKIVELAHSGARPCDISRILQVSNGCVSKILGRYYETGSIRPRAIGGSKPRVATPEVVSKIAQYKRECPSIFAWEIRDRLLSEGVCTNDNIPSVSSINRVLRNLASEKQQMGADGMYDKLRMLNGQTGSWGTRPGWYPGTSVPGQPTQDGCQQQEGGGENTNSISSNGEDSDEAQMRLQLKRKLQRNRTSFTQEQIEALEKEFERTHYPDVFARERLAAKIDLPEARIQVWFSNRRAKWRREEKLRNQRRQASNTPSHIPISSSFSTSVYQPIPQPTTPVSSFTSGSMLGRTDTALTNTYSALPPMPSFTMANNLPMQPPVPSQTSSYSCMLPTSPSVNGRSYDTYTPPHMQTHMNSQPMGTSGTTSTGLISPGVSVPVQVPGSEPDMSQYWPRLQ
Sequence of Hepatocyte nuclear factor 6 (Homo sapiens) (Q9UBC0 whole entry, looked up, the tested form may be a part): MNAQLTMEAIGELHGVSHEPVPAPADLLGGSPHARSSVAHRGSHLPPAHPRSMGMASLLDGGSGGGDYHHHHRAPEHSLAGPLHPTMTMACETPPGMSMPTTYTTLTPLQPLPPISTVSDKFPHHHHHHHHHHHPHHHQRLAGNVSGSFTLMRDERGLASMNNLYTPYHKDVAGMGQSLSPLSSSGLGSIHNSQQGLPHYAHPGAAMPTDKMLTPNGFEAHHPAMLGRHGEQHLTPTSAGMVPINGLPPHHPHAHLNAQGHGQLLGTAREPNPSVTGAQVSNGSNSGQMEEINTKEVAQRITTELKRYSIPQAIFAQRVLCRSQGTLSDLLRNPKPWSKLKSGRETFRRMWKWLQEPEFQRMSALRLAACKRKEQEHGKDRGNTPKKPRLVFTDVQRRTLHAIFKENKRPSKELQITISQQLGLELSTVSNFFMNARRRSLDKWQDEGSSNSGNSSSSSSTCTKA

CC(C)(C)c1ccc(CCOc2ncnc3ccccc23)cc1
active: [7] 34.7 µM
not listed: [19] | [20]
inactive: all other assays above

Cc1ccc2nc3sc(=O)sc3nc2c1
active: [3] 12.3 µM | [6] 7.08 µM | [7] 6.36 µM | [9] 6.58 µM | [13] 43.9 µM | [17] 14.3 µM
not listed: [8] | [18] | [20]
inactive: all other assays above

CN(C1CCCCC1)C1CCCCC1
active: [7] 31.7 µM
not listed: [6] | [20]
inactive: all other assays above

OC[C@@H](O)[C@H]1O[C@@H]2O[C@H](C(Cl)(Cl)Cl)O[C@@H]2[C@H]1O
not listed: [6] | [17]
inactive: all other assays above

CC(C)(c1ccccc1)c1cc(-n2nc3ccccc3n2)c(O)c(C(C)(C)c2ccccc2)c1
active: [7] 15.3 µM
not listed: [6]
inactive: all other assays above

CC(C)(C1CCC(O)CC1)C1CCC(O)CC1 (centres undefined)
active: [7] 35.3 µM | [18] 11.2 µM
not listed: [17] | [19]
inactive: all other assays above

O=NN1CCCCCCC1
active: [7] 47.4 µM
not listed: [8] | [17] | [19] | [20]
inactive: all other assays above
